Reference: PubChem BioAssay AID504834 (National Center for Advancing Translational Sciences (NCATS), 2011)
About 22,000 (6.9%) of roughly 320,000 compounds were called active. Inconclusive results (about 27%) are left out. The sample as a whole holds a higher share of actives than the screen did. A number with no mark means an inactive call. The call rests on the fitted dose curve; in most records, active means well fitted inhibition curve with a large enough effect; inconclusive means small, poorly fitted or top-dose-only effect, or another doubt; inactive means no such curve, though single readings can be large or run the other way.

Assay: Primary qHTS for delayed death inhibitors of the malarial parasite plastid, 96 hour incubation
Conditions: P. falciparum luciferase reporter growth; series mostly up to 28.7 µM; activity change, negative = inhibition: at the top concentration
How it was run: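 P. falciparum expressing integrated firefly luciferase grown in erythrocytes (2% hematocrit, 0.05% parasitemia final) with compounds for 96 hours at 37 C, 5% CO2. Growth inhibition read as loss of luminescence after adding luciferase detection reagent.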
On the % scale 0 is the no-effect control and ±100 the full control effect; potency means the concentration at half of the fitted maximal effect.

Compound | activity change, negative = inhibition | Potency
Cc1ccc2nc(SCC(=O)Nc3cccc4ccccc34)nc(=O)n2c1 | 9.87% | 
O=C1N=C(N2CCCC2)S/C1=C\c1cccc(Br)c1 | -20.9% | 
COc1ccc(CCNC(=O)C2CCCN(S(=O)(=O)c3ccc(OC)cc3)C2)cc1 (centres undefined) | 17.3% | 
Cc1cccc(-c2noc(CCC(=O)NC3CCCC3)n2)c1 | 14.7% | 
COc1cccc(NC(=O)CN(C)C(=O)/C=C/c2cn(-c3ccccc3)nc2-c2cccs2)c1 | 3.17% | 
CCCCN(CC)CCNC(=O)CCNC(=O)Cn1ccc2ccccc2c1=O | 3.37% | 
CC(=O)NCC(=O)NC1CCCc2c1cnn2-c1ccccc1F (centres undefined) | -6.37% | 
CCN(CC)c1nc(-c2ccccc2)cc(C(F)(F)F)c1C#N | -30% | 
Cc1ccc(Nc2nc(-c3sc(NC(=O)c4ccccc4)nc3C)cs2)cc1 |  | 13.1 µM (active)
c1ccc(CCC2=NCCn3cccc32)cc1 |  | 14.7 µM (active)
COc1ccc(OCc2cc(C(=O)N3CCCC3)no2)c2ccccc12 | -11.2% | 
O=C(N/N=C\c1cc2c(cc1Cl)OCO2)c1ccc(Br)s1 | 19% | 
CC(C)COc1ccc(C(=O)OCC(=O)NCCC2=CCCCC2)cc1 | -3.54% | 
O=C(CNC(=O)c1ccccc1)Oc1ccc([N+](=O)[O-])cc1 | 1.08% | 
CCOC(=O)CNC(=O)N1c2ccccc2Sc2ccccc21 | 17.9% | 
Cc1ccc(S(=O)(=O)N(CC(=O)NCCSC2CCCCC2)c2ccccc2F)cc1 |  | 1.65 µM (active)
Cc1nc(SCC(=O)N2CC(=O)Nc3ccccc32)c2c(C)c(C)sc2n1 | 0% | 
Cc1cc(N2CCN(c3ccccc3)CC2)nc(N2CCOCC2)n1 | -12% | 
O=C(Nc1nnc(C2CC2)s1)c1cc(Cl)sc1Cl | 6.36% | 
Cc1ccc(S(=O)(=O)N2CCOCC2)cc1NC(=O)CSc1nnc(N)s1 | -4.94% | 
COc1cccc(-n2c(=S)sc3c(=O)n(-c4ccccc4C)c(SCC(=O)O)nc32)c1 | 23.6% | 
COC(=O)C1(O)CC(C(C)C)=NN1C(=O)c1ccc(Cl)cc1 (centres undefined) | 14.7% | 
O=C(CSCc1ccccc1)Nc1ccccc1 | -1.81% | 
O=C(Cc1ccc(S(=O)(=O)N2CCOCC2)s1)N1CCN(c2ccc(C(F)(F)F)cc2[N+](=O)[O-])CC1 |  | 11.7 µM (active)
O=C(Nc1ccccc1Cl)NC1(C(=O)N2CCOCC2)CCCCC1 | -0.281% | 
Cc1ccc(-c2nnc(C)c(N3CC(C)OC(C)C3)n2)cc1 (centres undefined) | -3.59% | 

Compound | activity change, negative = inhibition | Potency
Cc1cc(NC(=O)C(C)N2C(=O)c3ccccc3S2(=O)=O)no1 (centres undefined) | 50.7% | 
COc1cc(NC(=O)C2=CC(c3ccc(C)cc3)=NS(=O)(=O)N2C)cc(OC)c1OC | -4.54% | 
COc1nc(N(C)C)nc(N2CC(=O)N(CCNS(=O)(=O)c3ccc(C)cc3)C2=N)n1 |  | 2.33 µM (active)
CCOc1cccc(-c2nn3c(-c4ccccn4)nnc3s2)c1 |  | 8.28 µM (active)
c1ccc(COc2nsnc2N2CCOCC2)cc1 | 2.16% | 
COC(=O)C1=CO[C@@H](O[C@@H]2O[C@H](CO)[C@@H](O)[C@H](O)[C@H]2O)C2C1C[C@H](O)[C@@H]2C (some centres undefined) | 37.1% | 
C=CC1C(OC2OC(CO)C(O)C(O)C2O)OC=C(C(=O)OC)C1CC1CC(=O)CC(CC(=O)CCc2ccc(O)cc2)O1 (centres undefined) |  | 5.22 µM (active)
CC[C@]1(O)CC2CN(CCc3c([nH]c4ccccc34)[C@@](C(=O)OC)(c3cc4c(cc3OC)N(C=O)[C@H]3[C@@](O)(C(=O)OC)[C@H](OC(C)=O)[C@]5(CC)C=CCN6CC[C@]43[C@@H]65)C2)C1 (some centres undefined) |  | 0.262 µM (active)
O=C(CN1CCN(C(=O)c2cccc(F)c2)CC1)Nc1ccccc1F | 43.4% | 
Cc1ccc(CNC(=O)CSc2nnc3c(n2)[nH]c2ccc(F)cc23)cc1 | 19.9% | 
CCOC(=O)C1=C(COC(=O)[C@H](C)NS(=O)(=O)c2ccccc2F)NC(=O)NC1C (some centres undefined) | -11% | 
CCOC(=O)CCc1c(C)c2ccc(OCc3nn[nH]n3)c(C)c2oc1=O | -14.7% | 
COc1ccc(N2C(=O)C(CC(=O)Nc3ccccc3)N(Cc3ccc(OC)c(OC)c3)C2=O)cc1 (centres undefined) | 10.9% | 
Cc1ccc(Cl)c(OCC(=O)N2CCc3ccccc3C2)c1 | -26.9% | 
COCCn1nnnc1C(c1ccccc1Cl)N1CCN(c2ccccc2OC)CC1 (centres undefined) | -5.44% | 
CC(C)CC(=O)c1c[nH]c(C(=O)NCc2ccccc2)c1 | -10.9% | 
COc1ccc(-c2oc3ncnc(NCCCO)c3c2-c2ccc(OC)cc2)cc1 |  | 2.08 µM (active)
C/C(=N\NC(N)=S)c1cccnc1 | 22.1% | 
COc1ccc(S(=O)(=O)N2CCOCC2)cc1NC(=O)Cc1c(F)cccc1Cl | -12.3% | 
O=C(c1c(F)cccc1F)N1CCN(c2ncc(Br)cn2)CC1 | 8.96% | 
CCOc1ccccc1-c1cc(C(=O)N/N=C(\C)c2cccnc2)c2ccccc2n1 | 2.86% | 
CCOc1ccc(S(=O)(=O)NCCC(=O)NCC2CCCO2)cc1 (centres undefined) | 24% | 
O=C(NCC1CCCO1)c1cc2c([nH]c3ccccc32)c(-c2ccc(F)cc2)n1 (centres undefined) |  | 9.28 µM (active)
COCCCC1CCN(C(=O)C2CCC(=O)N(C3CCCCCC3)C2)CC1 (centres undefined) | 24.7% | 
CCN(C(=O)CSc1ncnc2c1cnn2-c1ccccc1)C1CCS(=O)(=O)C1 (centres undefined) | 6.57% | 
Cc1ccc(OCC(=O)Nc2ccccc2C(=O)NC2CC2)cc1 | -22.2% | 

Compound | activity change, negative = inhibition | Potency
Cc1ccc(SCCSc2ncccn2)cc1 | 175% | 
O=S(=O)(NC1CC1)c1ccc(Cl)cc1 | 9.29% | 
CC(C)Nc1nnc(SCC(=O)c2c[nH]c3ccccc23)s1 |  | 10.4 µM (active)
CCOC(=O)N1CCN(C(=O)CSc2nc(=O)n3cccc(C)c3n2)CC1 | 8.94% | 
O=C(NCc1cccs1)c1ccc(CS(=O)Cc2ccccc2Cl)o1 (centres undefined) | 2.57% | 
COc1ccc(CN2CC(C(=O)NC3CCCCC3)CC2=O)cc1 (centres undefined) | 23.7% | 
COc1ccc(S(=O)(=O)N2CCOCC2)cc1NC(=O)COc1ccccc1 | -0.938% | 
C[C@@H]1O[C@@H](OC[C@H]2O[C@@H](Oc3c(-c4ccc(O)cc4)oc4cc(O)cc(O)c4c3=O)[C@H](O)[C@@H](O)[C@@H]2O)[C@H](O)[C@H](O)[C@H]1O | 41.3% | 
CCC(=O)N(CCc1ccccc1)Cc1cc2cc(C)ccc2[nH]c1=O | 39.5% | 
O=C(Nc1sc2c(c1C(=O)O)CCC2)c1ccccc1F | 1.99% | 
C1=C(CCNc2ncnc3c2cnn3-c2ccccc2)CCCC1 |  | 0.104 µM (active)
Cc1cc(-n2nc(C)cc2C)n2ncc(-c3ccccc3)c2n1 | 0% | 
CC(=O)n1cc([C@@H]2C=C(C(=O)N3CCN(Cc4ccc5c(c4)OCO5)CC3)O[C@H](OCc3ccc(CO)cc3)C2)c2ccccc21 |  | 1.65 µM (active)
O=C(NCc1ccccc1)C1CCN(C(=O)Cc2ccccc2)CC1 | -21.4% | 
O=C(CN(C(=O)CNC(=O)c1cccs1)c1cccc(F)c1)NC1CCCCC1 | 8.81% | 
CCN1C(=NCCc2cccnc2)N[C@@H](c2ccccc2)[C@H](C(=O)OC)[C@H]1C |  | 7.38 µM (active)
Cc1cccc(NC(=O)c2ccc3c(=O)n(CC4CCCO4)c(=S)[nH]c3c2)c1 (centres undefined) | 2.86% | 
Cc1ccc(OCC(=O)NCCCNC(=O)c2ccco2)cc1C | 0.751% | 
O=C(CCS(=O)(=O)c1ccc2c(c1)NC(=O)CS2)NCc1ccccc1Cl | 11.6% | 
O=C(O)c1ccc(NC(=O)c2cn(-c3ccccc3)nc2-c2ccc(Cl)cc2)cc1 | 47.7% | 
Nc1nc(SCC(=O)NCCN2CCOCC2)nc2sc3c(c12)CCC3 |  | 13.1 µM (active)
Cc1cc(C)n2nc(C(=O)OC(C)C(=O)c3cc(C)c(C)cc3C)nc2n1 (centres undefined) | 46.2% | 
CC(=O)Nc1ccc(S(=O)(=O)N2CCN(S(=O)(=O)c3cccs3)CC2)cc1 | -14.8% | 
Cc1cccc(OCC(=O)Nc2ccc(NC(=O)c3ccco3)c(C)c2)c1 | 5.79% | 
CCOC(=O)CN/C=C(\C#N)c1ccc(F)cc1 | 10.4% | 
O=C(NCc1ccccc1)[C@@H]1CSC2c3ccccc3C(=O)N21 (some centres undefined) | 59.5% | 

Compound | activity change, negative = inhibition | Potency
CCNCc1cc2cc(C)ccc2[nH]c1=O | -11.6% | 
COc1ccc(C2C(C(=O)N3CCN(c4ccc(OC)cc4)CC3)c3ccccc3C(=O)N2C)cc1 (centres undefined) | 3.2% | 
COc1ccc(C(=O)CCC(=O)Nc2ccc(Cl)cc2)cc1 | 37.7% | 
Cc1ccccc1N1CCN(C2CCCN(C(=O)c3cn4c(C)cccc4n3)C2)CC1 (centres undefined) | 20.5% | 
COC(=O)[C@@H]1CC(O)CN1C(=O)C12CC3CC(CC(C3)C1)C2 (some centres undefined) | 31.1% | 
CCc1ccc(C(=O)COC(=O)c2ccco2)cc1 | -16.8% | 
N#CCC(=O)Nc1ccc(C(=O)OCC(=O)Nc2sc3c(c2C#N)CCCC3)cc1 | 61.4% | 
COC(=O)c1ccc2c(C(C)(C)O)c(C(C)(C)O)[nH]c2c1 | 57.4% | 
CCN1CCN(C(=O)c2ccc(CN(c3ccc(C)c(C)c3)S(C)(=O)=O)cc2)CC1 |  | 10.4 µM (active)
O=C1C=C(c2cccc(Br)c2)C[C@@H](c2ccc(F)cc2)C1 |  | 2.33 µM (active)
Cc1cc(C)nc(N/N=C/c2ccncc2)n1 | -3.32% | 
Cn1c(Nc2cccc(Cl)c2)nc2ccccc21 | 3.82% | 
O=C(Nc1ccc2c(c1)OCCO2)C1CCCN(c2ncccn2)C1 (centres undefined) | -5.17% | 
COC(=O)C1=C(N)Oc2cc(C)oc(=O)c2C1c1cccnc1 (centres undefined) | 28.8% | 
Cc1ccc(S(=O)(=O)N(Cc2cccc([N+](=O)[O-])c2)C(=O)N2CCN(C)CC2)cc1 | -2.96% | 
CCOC(=O)N1CCN(S(=O)(=O)c2ccc(OC)cc2)CC1 | -14.5% | 
Cc1cc([N+](=O)[O-])ccc1NCc1cccc([N+](=O)[O-])c1 |  | 10.4 µM (active)
CCCNC(=O)c1cnc(-c2ccccc2)nc1-c1ccccc1 | 17.4% | 
CCOC(=O)CNC(=O)CN1C(=O)CCSc2ccccc21 |  | 11.7 µM (active)
CCOc1cc(/C=N/Nc2cc(C)nc3ccc(C)cc23)ccc1O | -21.3% | 
CC1(C)C2CCC1(CS(=O)(=O)NCCc1c[nH]c3ccccc13)C(=O)C2 (centres undefined) | -23.1% | 
Cn1c(-c2ccc(C(F)(F)F)cc2)cc2onc(-c3ccccc3)c2c1=O | 241% | 
NS(=O)(=O)c1ccc(NC(=S)NC(=O)c2cccc(Br)c2)cc1 |  | 13.1 µM (active)
CCOC(=O)C1=C(N)N(c2ccc(C)cc2)C2=C(C(=O)CCC2)C1c1cccs1 (centres undefined) |  | 3.7 µM (active)
CCn1c(C(O)c2cc(OC)ccc2OC)nc2ccccc21 (centres undefined) |  | 9.28 µM (active)
CCOc1ccc(CCNC(=O)Nc2ccccc2)cc1OCC | 5.2% | 
